Measurements published in PubChem BioAssay AID602144 (Vanderbilt Specialized Chemistry Center, 2011).
Unmarked numbers belong to inactive results. Activity calls are given as the source filed them. Cut-off read from the data, not from the text of the source: active = remaining activity below about 50%; inactive = the rest.

target: Phospholipase D1 (Homo sapiens) (UniProt Q13393); assay: cellular phospholipase D1 activity inhibition – Calu-1 cells, single concentration (AID 602144); details: cellular PLD1 activity, stronger effect = lower value;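 note: tested at 200 nM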
Sequence (Q13393 whole entry, looked up): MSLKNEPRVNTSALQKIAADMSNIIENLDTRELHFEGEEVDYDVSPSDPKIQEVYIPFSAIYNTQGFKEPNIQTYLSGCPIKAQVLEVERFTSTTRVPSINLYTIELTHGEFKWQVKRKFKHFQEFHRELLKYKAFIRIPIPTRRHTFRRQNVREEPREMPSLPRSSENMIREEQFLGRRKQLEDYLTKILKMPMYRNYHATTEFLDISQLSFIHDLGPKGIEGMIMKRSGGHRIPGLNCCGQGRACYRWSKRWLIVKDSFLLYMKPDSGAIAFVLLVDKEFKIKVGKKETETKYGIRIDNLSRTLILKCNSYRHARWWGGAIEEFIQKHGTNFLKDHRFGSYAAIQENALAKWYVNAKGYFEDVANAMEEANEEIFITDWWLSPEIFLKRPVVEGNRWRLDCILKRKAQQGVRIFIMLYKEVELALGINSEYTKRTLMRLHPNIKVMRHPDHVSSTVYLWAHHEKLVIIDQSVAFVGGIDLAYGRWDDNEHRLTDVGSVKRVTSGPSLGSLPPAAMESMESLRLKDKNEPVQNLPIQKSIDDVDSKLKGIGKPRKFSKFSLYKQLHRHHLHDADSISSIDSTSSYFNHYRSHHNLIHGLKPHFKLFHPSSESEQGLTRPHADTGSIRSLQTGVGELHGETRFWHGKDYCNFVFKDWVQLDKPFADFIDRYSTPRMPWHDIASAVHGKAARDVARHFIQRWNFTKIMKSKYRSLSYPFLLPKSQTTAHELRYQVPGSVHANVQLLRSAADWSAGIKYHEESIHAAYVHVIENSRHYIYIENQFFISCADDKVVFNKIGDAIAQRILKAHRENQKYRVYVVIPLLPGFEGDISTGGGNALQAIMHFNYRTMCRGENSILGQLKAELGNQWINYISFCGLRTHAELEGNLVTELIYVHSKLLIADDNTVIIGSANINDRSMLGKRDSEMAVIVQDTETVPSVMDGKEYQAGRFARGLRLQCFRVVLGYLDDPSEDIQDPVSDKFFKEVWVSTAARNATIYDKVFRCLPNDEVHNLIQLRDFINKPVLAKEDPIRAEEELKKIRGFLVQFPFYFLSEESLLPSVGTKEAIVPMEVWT
Sequence (Q13393 whole entry, looked up): as above

Row | Compound | remaining activity
1 | Cc1ccc(C(=O)N[C@@H](C)CN2CCC(n3c(=O)[nH]c4cc(Cl)ccc43)CC2)cc1 | 12.1% (active)
2 | C[C@@H](CN1CCC(c2nc3ccc(F)cc3[nH]2)CC1)NC(=O)[C@H]1CC1c1ccccc1 (some centres not stated) | 88%
3 | O=C(NCCN1CCC(n2c(=O)[nH]c3ccccc32)CC1)c1ccc2c(ccc3ccc4ccccc4c32)c1 | 74.8%
4 | C[C@@H](CN1CCC(n2nnc3cc(C(F)(F)F)ccc32)CC1)NC(=O)c1ccc2ccccc2c1 | 65.2%
5 | C[C@@H](CN1CCC2(C=Cc3ccccc32)CC1)NC(=O)c1ccc2ccccc2c1 | 102%
6 | Cc1ccccc1NC(=S)NCCN1CCC(n2c(=O)[nH]c3ccccc32)CC1 | 173%
7 | COc1cccc(N2CCN(CCNC(=O)c3ccc(F)cc3)CC2)c1 | 110%
8 | Cn1c(=O)n(C2CCN(CCNC(=O)[C@H]3C[C@@H]3c3ccccc3)CC2)c2ccccc21 | 76.2%
9 | O=C(NCCN1CC=C(n2nnc3cc(C(F)(F)F)ccc32)CC1)c1cnc2ccccc2c1 | 44.5% (active)
10 | C[C@@H](CN1CC=C(n2c(=O)[nH]c3ccccc32)CC1)NC(=O)c1ccc2ccccc2c1 | 0.0151% (active)
11 | O=c1[nH]c2ccccc2n1C1CCN(CCNS(=O)(=O)c2ccc(OC(F)(F)F)cc2)CC1 | 117%
12 | O=C(NCCN1CCC2(CC1)CNc1ccccc12)C1CC1c1ccccc1 (configuration not stated) | 113%
13 | O=C(NCCN1CCN(c2ccncc2)CC1)c1ccccc1-c1ccccc1 | 147%
14 | C[C@@H](CN1CCC(n2c(=O)[nH]c3ccccc32)CC1)NC(=O)c1cc2ccccc2s1 | 28% (active)
15 | Cc1ccc(C(=O)N[C@@H](C)CN2CCC(n3c(=O)[nH]c4ccc(F)cc43)CC2)cc1 | 27.4% (active)
16 | O=C(NCCN1CCC(n2c(=O)[nH]c3ccc(F)cc32)CC1)c1cccc2c1C(=O)c1ccccc1-2 | 0% (active)
17 | C[C@H](CN1CCC2(CC1)CNc1ccccc12)NC(=O)c1cnc2ccccc2c1 | 55%
18 | C[C@H](CN1CCC(n2nnc3ccccc32)CC1)NC(=O)c1ccc2ccccc2c1 | 27.1% (active)
19 | COc1cccc(N2CCN(CCNC(=O)c3ccc(Cl)cc3)CC2)c1 | 96.1%

Row | Compound | remaining activity
20 | Cc1ccc(NC(=S)NCCN2CCC(n3c(=O)[nH]c4ccccc43)CC2)cc1 | 152%
21 | C[C@@H](CN1CCC(c2nc3ccccc3[nH]2)CC1)NC(=O)c1ccc2ccccc2c1 | 58.7%
22 | O=C(NCCN1CCC(C(=O)Nc2ccccc2)CC1)c1ccc2ccccc2c1 | 102%
23 | O=C(NCCN1CCN(c2ccccn2)CC1)c1ccc(F)cc1 | 126%
24 | O=C1c2ccccc2C(=O)N1CCCN1CCC(n2c(=O)[nH]c3cc(Cl)ccc32)CC1 | 67.5%
25 | O=C(NCCN1CCC2(CC1)CCN(c1ccccc1)C2=O)c1cnc2ccccc2c1 | 109%
26 | Cc1ccc(C(=O)NCCN2CCN(c3ccncc3)CC2)cc1 | 148%
27 | C[C@@H](CN1CCC(n2c(=O)[nH]c3ccccc32)CC1)NC(=O)C1C[C@H]1c1ccccc1 (some centres not stated) | 25.5% (active)
28 | CN1CCC2(CCN(CCNC(=O)[C@H]3C[C@@H]3c3ccccc3)CC2)C1=O | 107%
29 | O=C(NCCN1CCC(n2c(=O)[nH]c3ccc(F)cc32)CC1)c1ccc(Cl)c(Cl)c1 | 0% (active)
30 | O=C(NCCN1CCC(n2c(=O)[nH]c3ccccc32)CC1)c1ccc(-c2ccccc2)o1 | 38.7% (active)
31 | O=C1c2ccccc2C(=O)N1CCCNc1cccc(F)c1 | 166%
32 | CC(C)C(=O)N[C@@H](C)CN1CCC(n2c(=O)[nH]c3ccccc32)CC1 | 104%
33 | O=C(NCCN1CCC(n2c(=O)[nH]c3ccccc32)CC1)c1cc2ccccc2c2c1ccc1ccccc12 | 102%
34 | O=C(NCCN1CCC2(CC1)CNc1ccccc12)c1cnc2ccccc2c1 | 126%
35 | O=C(c1ccc(Cl)cc1)N(CCN1CCC(n2c(=O)[nH]c3ccccc32)CC1)C(=O)c1ccc(Cl)cc1 | 63.9%
36 | C[C@@H](CN1CCC(n2c(=O)[nH]c3ccccc32)CC1)NC(=O)CCc1ccc(F)cc1 | 53.9%
37 | NC1(CN2CCC(c3nc4ccccc4[nH]3)CC2)CCCC1 (tested in a mixture with another compound) | 81.2%
